According to PubChem BioAssay (Tox21):
Records with an inconclusive call do not appear. Activity calls are given as the source filed them. Unless noted, the call rests on the fitted dose curve; in most records, active means well fitted curve in the direction sought with a large enough effect in the repeat runs; inconclusive means weak or mixed curves; inactive means no such curve, though single readings can be large; an effect the other way counts as inactive or inconclusive.

Legend:
[1] = biological target: Peroxisome proliferator-activated receptor delta (Homo sapiens) (UniProt Q03181); experiment: qHTS assay to identify small molecule agonists of the peroxisome proliferator-activated receptor delta (PPARd) signaling pathway (AID 743212; calls by dose curve)
Chain of Peroxisome proliferator-activated receptor delta (Homo sapiens) (Q03181 whole entry, looked up): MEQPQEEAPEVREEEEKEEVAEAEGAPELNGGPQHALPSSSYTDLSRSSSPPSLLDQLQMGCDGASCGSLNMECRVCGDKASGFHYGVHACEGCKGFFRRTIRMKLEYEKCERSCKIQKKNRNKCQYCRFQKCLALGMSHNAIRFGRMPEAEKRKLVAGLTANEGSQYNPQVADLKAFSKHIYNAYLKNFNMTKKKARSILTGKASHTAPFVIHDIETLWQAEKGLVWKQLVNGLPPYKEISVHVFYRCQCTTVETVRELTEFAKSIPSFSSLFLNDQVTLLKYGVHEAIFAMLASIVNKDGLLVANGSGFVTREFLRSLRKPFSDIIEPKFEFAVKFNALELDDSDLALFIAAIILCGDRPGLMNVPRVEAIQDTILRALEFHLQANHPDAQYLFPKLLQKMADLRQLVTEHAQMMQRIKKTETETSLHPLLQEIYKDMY
Method in brief: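 Read-out: beta-lactamase FRET fluorescence after 2 h room-temperature incubation with LiveBLAzer B/G substrate. Cells were HEK293H carrying a UAS-bla reporter for PPARd, treated at 37 C with DMSO-dissolved compounds.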

[2] = qHTS assay to identify small molecule antagonists of the peroxisome proliferator-activated receptor delta (PPARd) signaling pathway - cell viability counter screen (AID 743213); further: nearly all actives have a fitted effect of over 50% in size
Method in brief: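 HEK293H PPARd UAS-bla cells, 5 h pre-incubation, compound + L165041 300 nM final, 17 h 37 C; B/G FRET substrate 2 h RT; then CellTiter-Glo 30 min RT, luminescence.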

[3] = biological target: Peroxisome proliferator-activated receptor delta (Homo sapiens) (UniProt Q03181); experiment: qHTS assay to identify small molecule antagonists of the peroxisome proliferator-activated receptor delta (PPARd) signaling pathway (AID 743215; active means well fitted inhibition curve with a large enough effect in the signal ratio in the repeat runs, not every such curve was filed as active; the % refers to the signal ratio;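 further: cells stimulated with agonist L165041 at 300 nM final during compound exposure; series mostly up to about 62 µM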)
Method in brief: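 Agonist L165041 (300 nM final) added with compound to PPARd-bla HEK293H UAS-bla reporter cells; 17 h incubation at 37 C. Read-out: LiveBLAzer FRET substrate, 2 h at room temperature, fluorescence intensity.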

[4] = biological target: Bile acid receptor (Homo sapiens) (UniProt Q96RI1); experiment: qHTS assay to identify small molecule antagonists of the farnesoid-X-receptor (FXR) signaling pathway (AID 743217; active means well fitted inhibition curve with a large enough effect in the signal ratio in the repeat runs, not every such curve was filed as active; the % refers to the signal ratio)
Chain of Bile acid receptor (Homo sapiens) (Q96RI1 whole entry, looked up): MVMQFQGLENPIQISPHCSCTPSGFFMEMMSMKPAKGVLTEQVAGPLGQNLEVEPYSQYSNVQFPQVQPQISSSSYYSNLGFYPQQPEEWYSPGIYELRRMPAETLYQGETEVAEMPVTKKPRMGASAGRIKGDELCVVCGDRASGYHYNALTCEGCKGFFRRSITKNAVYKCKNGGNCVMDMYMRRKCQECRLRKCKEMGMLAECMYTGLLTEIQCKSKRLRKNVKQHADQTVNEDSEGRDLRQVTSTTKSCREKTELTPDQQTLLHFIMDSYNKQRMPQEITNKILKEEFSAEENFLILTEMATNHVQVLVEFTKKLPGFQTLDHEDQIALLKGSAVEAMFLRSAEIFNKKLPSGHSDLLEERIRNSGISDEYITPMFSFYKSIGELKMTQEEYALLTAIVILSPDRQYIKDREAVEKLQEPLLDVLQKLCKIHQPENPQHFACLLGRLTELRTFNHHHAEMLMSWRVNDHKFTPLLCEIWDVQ
Method in brief: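 Antagonist mode: chenodeoxycholic acid at 50 uM final stimulates a UAS-driven beta-lactamase reporter in HEK 293T FXR-bla cells during 16 h, 37C compound exposure. Read-out is FRET substrate fluorescence after 2 h at room temperature.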

[5] = qHTS assay to identify small molecule agonists of the farnesoid-X-receptor (FXR) signaling pathway - cell viability counter screen (AID 743218); further: nearly all actives have a fitted effect of over 45% in size
Method in brief: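 Viability counter screen in the same wells: CellTiter-Glo luminescence, 30 min room-temperature incubation, measured after the beta-lactamase read. Cells were GeneBLAzer FXR-UAS-bla HEK 293T, compound-treated 16 h at 37C.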

[6] = biological target: Bile acid receptor (Homo sapiens) (UniProt Q96RI1); experiment: qHTS assay to identify small molecule agonists of the farnesoid-X-receptor (FXR) signaling pathway (AID 743220; active means well fitted activation curve with a large enough effect in the signal ratio in the repeat runs, not every such curve was filed as active; the % refers to the signal ratio)
Method in brief: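 FXR-UAS-bla HEK 293T cells carrying a UAS-driven beta-lactamase reporter were plated for 5 h at 37C/5% CO2, then exposed to DMSO-dissolved Tox21 10K compounds for 16 h at 37C. A LiveBLAzer B/G FRET substrate was loaded for 2 h at room temperature before fluorescence reading.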

[7] = qHTS assay to identify small molecule antagonists of the farnesoid-X-receptor (FXR) signaling pathway - cell viability counter screen (AID 743221; active means well fitted cell-killing curve with a large enough effect in the repeat runs, not every such curve was filed as active; further: nearly all actives have a fitted effect of over 50% in size)
Method in brief: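 Quantitative HTS of the Tox21 10K library run in parallel with the beta-lactamase reporter read. HEK 293T cells carrying a UAS-driven bla reporter got compound and 50 uM CDCA (final) for 16 h; ATP-based luminescence followed.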

[8] = biological target: Vitamin D3 receptor (Homo sapiens) (UniProt P11473); experiment: qHTS assay to identify small molecule agonists of the vitamin D receptor (VDR) signaling pathway (AID 743222; calls by dose curve)
Chain of Vitamin D3 receptor (Homo sapiens) (P11473 whole entry, looked up): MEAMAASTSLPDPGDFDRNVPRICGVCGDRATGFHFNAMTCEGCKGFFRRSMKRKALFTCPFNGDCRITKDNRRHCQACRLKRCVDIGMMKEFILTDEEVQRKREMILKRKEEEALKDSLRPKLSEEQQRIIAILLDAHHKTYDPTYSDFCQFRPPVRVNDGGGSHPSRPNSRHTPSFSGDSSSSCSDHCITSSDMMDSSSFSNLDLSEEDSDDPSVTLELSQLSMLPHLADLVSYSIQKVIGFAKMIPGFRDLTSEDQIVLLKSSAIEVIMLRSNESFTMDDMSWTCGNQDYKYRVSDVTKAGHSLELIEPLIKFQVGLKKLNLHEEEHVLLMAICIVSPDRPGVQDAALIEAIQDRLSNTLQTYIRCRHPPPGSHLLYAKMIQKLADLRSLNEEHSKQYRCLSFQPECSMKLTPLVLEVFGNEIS
Method in brief: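 Agonist mode, beta-lactamase reporter: fluorescence from LiveBLAzer B/G FRET substrate (2 h, room temperature) read after 16 h compound treatment at 37 C of VDR-bla cells, which were pre-incubated 4 h after seeding.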

[9] = biological target: Vitamin D3 receptor (Homo sapiens) (UniProt P11473); experiment: qHTS assay to identify small molecule antagonists of the vitamin D receptor (VDR) signaling pathway (AID 743223; active means well fitted inhibition curve with a large enough effect in the signal ratio in the repeat runs, not every such curve was filed as active; the % refers to the signal ratio)
Method in brief: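 Fluorescence from LiveBLAzer B/G FRET substrate, read after 2 h at room temperature, reflects beta-lactamase reporter activity in VDR-bla cells treated 16 h at 37C with compounds and agonist 1alpha,25-dihydroxyvitamin D3 (3 nM final).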

[10] = qHTS assay to identify small molecule agonists of the vitamin D receptor (VDR) signaling pathway - cell viability counter screen (AID 743224); further: series mostly up to about 63 µM; nearly all actives have a fitted effect of over 50% in size
Method in brief: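 Counter screen run in the same wells as the VDR-bla reporter assay: CellTiter-Glo luminescence, 30 min at room temperature, after 16 h compound treatment at 37C of cells pre-plated for 4 h.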

[11] = qHTS assay to identify small molecule antagonists of the vitamin D receptor (VDR) signaling pathway - cell viability counter screen (AID 743225); further: nearly all actives have a fitted effect of over 50% in size
Method in brief: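 Cells (VDR-UAS-bla HEK 293T) are plated, rested 4 h at 37C, dosed with compound and 3 nM final 1-alpha,25-dihydroxy vitamin D3, and incubated 16 h. Viability is taken from CellTiter-Glo luminescence in the reporter wells.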

[12] = qHTS assay to identify small molecule agonists of the NFkB signaling pathway - cell viability counter screen (AID 1159515; calls by dose curve; further: series mostly up to about 61 µM; nearly all actives have a fitted effect of over 55% in size)
Method in brief: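 Read by CellTiter-Glo luminescence (30 min, room temperature) in the wells also used for the beta-lactamase FRET read. ME-180 NFkB-bla cells at 2,000 per well were plated overnight, then exposed to compound for 5 hr at 37 C.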

[13] = qHTS assay to identify small molecule agonists of the endoplasmic reticulum stress response signaling pathway (AID 1159516; active means well fitted activation curve with a large enough effect in the signal ratio in the repeat runs, not every such curve was filed as active; the % refers to the signal ratio)
Method in brief: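 Ratiometric FRET readout (405 nm excitation; 460 and 530 nm emission) of a beta-lactamase gene driven by the ER stress response element, after 2 hr substrate loading. HeLa ESRE-bla cells were seeded overnight and treated with compounds for only 5 hr at 37 C.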

[14] = qHTS assay to identify small molecule agonists of the endoplasmic reticulum stress response signaling pathway - cell viability counter screen (AID 1159517; calls by dose curve)
Method in brief: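 Steps: seed 1,500 ESRE-bla HeLa cells per well; incubate overnight at 37 C, 5% CO2; add compounds in DMSO for 5 hr; run FRET substrate 2 hr RT; add CellTiter-Glo, wait 30 min, read luminescence.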

[15] = qHTS assay to identify small molecule antagonists of the retinoid-related orphan receptor gamma (ROR-gamma) signaling pathway - cell viability counter screen (AID 1159520); further: nearly all actives have a fitted effect of over 50% in size
Method in brief: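 Tet-on ROR gamma CHO cells were given compounds for 2 hr, then doxycycline hyclate at 1 uM final, and incubated 16 hr at 37 C. Viability was measured as ATP content by CellTiter-Glo luminescence.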

[16] = biological target: Nuclear receptor ROR-gamma (Homo sapiens) (UniProt P51449); experiment: qHTS assay to identify small molecule antagonists of the retinoid-related orphan receptor gamma (ROR-gamma) signaling pathway (AID 1159521)
Method in brief: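 RORγ antagonism is scored from reduced reporter luminescence in Tet-on CHO cells. Induction used 1 uM final doxycycline hyclate for 16 h at 37 C, following a 2 h compound exposure.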

[17] = qHTS assay to identify small molecule agonists of the AP-1 signaling pathway - cell viability counter screen (AID 1159525; calls by dose curve; further: nearly all actives have a fitted effect of over 55% in size)
Method in brief: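 Same-well cytotoxicity counter screen of the Tox21 10K library in ME-180 cells. The readout is ATP-dependent luminescence after 5 h compound treatment. Data are normalised to DMSO and tetra n-octyl ammonium bromide controls.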

[18] = qHTS assay to identify small molecule agonists of the AP-1 signaling pathway (AID 1159526; calls by dose curve)
[19] = biological target: Retinoic acid receptor RXR-alpha (Homo sapiens) (UniProt P19793); experiment: qHTS assay to identify small molecule agonists of the RXR signaling pathway (AID 1159527; calls by dose curve; further: nearly all actives have a fitted effect of over 35% in size)
Chain of Retinoic acid receptor RXR-alpha (Homo sapiens) (P19793 whole entry, looked up): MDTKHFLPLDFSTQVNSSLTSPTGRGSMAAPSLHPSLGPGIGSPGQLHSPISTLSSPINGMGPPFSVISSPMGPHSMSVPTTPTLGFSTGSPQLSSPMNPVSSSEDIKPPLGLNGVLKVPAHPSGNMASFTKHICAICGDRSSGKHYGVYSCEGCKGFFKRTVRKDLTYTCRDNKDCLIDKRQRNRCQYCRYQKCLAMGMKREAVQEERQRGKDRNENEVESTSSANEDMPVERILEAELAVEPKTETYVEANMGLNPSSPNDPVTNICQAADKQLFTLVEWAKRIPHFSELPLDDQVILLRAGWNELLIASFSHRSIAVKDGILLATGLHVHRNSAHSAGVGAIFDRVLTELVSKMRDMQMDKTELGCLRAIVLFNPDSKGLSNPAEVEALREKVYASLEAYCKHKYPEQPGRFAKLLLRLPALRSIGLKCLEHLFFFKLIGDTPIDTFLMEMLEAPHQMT
Method in brief: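 qHTS of the Tox21 10K library in GeneBLAzer RXR-alpha HEK 293T cells carrying a beta-lactamase reporter […]; 16 hr treatment, 9-cis retinoic acid as agonist control, FRET read-out.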

[20] = qHTS assay to identify small molecule agonists of the RXR signaling pathway - cell viability counter screen (AID 1159529)
Method in brief: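 Cell viability is measured by CellTiter-Glo luminescence, 30 min at room temperature, in wells already read for beta-lactamase. Engineered HEK 293T cells (RXR-alpha-UAS-bla) are dosed 16 hr at 37 C. Tetraoctyl ammonium bromide serves as positive control.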

Measured: Potency

CC1COc2c(N3CCN(C)CC3)c(F)cc3c(=O)c(C(=O)O)cn1c23 (stereo not drawn)
inactive: [1] | [2] | [3] | [4] | [5] | [6] | [7] | [8] | [9] | [10] | [11] | [12] | [13] | [14] | [15] | [16] | [17] | [18] | [19] | [20]

NC(N)=Nc1nc(CSCC/C(N)=N/S(N)(=O)=O)cs1
inactive: [1] | [2] | [3] | [4] | [5] | [6] | [7] | [8] | [9] | [10] | [11] | [12] | [13] | [14] | [15] | [16] | [17] | [18] | [19] | [20]

C[N+]1([O-])CCOCC1
inactive: [1] | [2] | [3] | [5] | [7] | [8] | [9] | [10] | [11] | [12] | [13] | [14] | [15] | [16] | [17] | [18] | [19] | [20]

O=C(O)Cn1cnnn1
inactive: [1] | [2] | [3] | [4] | [5] | [6] | [7] | [8] | [9] | [10] | [11] | [12] | [13] | [14] | [15] | [16] | [17] | [18] | [19] | [20]

C/C=C/c1ccc(OCC)c(O)c1
inactive: [1] | [2] | [3] | [5] | [7] | [8] | [9] | [10] | [12] | [13] | [14] | [15] | [16] | [17] | [18] | [19] | [20]

CCOc1ccccc1C(N)=O
inactive: [1] | [2] | [3] | [4] | [5] | [6] | [7] | [8] | [9] | [10] | [11] | [12] | [13] | [14] | [15] | [16] | [17] | [18] | [19] | [20]

C#CC(C)(CC)OC(=O)c1ccccc1C(=O)O (stereo not drawn)
inactive: [1] | [2] | [3] | [5] | [7] | [8] | [9] | [10] | [11] | [12] | [13] | [14] | [15] | [16] | [17] | [18] | [19] | [20]
